The results in this text go back to PubChem BioAssay AID1578 (Sanford-Burnham Center for Chemical Genomics, 2009).

Usually inhibition stands for the relative decrease from the control value, in per cent.

Molecules are shown by their SMILES. Among all 290,000 compounds or so, about 3,000 (1%) were called active. The entries come from a sample that favours actives as a whole. Unmarked numbers belong to inactive results. Rule as the data show it: active = inhibition mostly above about 36% (no sharp cut-off); inactive = mostly below about 34%.

A short description of this experiment: inhibition of NOD1-driven NF-kB reporter – cell-based, luminescence, uHTS, primary screen (AID 1578).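 Also: HEK-293T reporter cells stimulated with the NOD1 agonist gamma-tri-DAP.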 The note with it: NOD1-driven NF-kB luciferase reporter cells, at 4 µM, hits give high values.
For the compound `Cc1[nH]n(-c2cccc3ccccc23)c(=O)c1/C=N/NC(=O)c1cccc([N+](=O)[O-])c1`, the inhibition is -8.2%.
With `COc1ccc(NC(=O)c2cc([N+](=O)[O-])ccc2N2CCCC2)cc1`, the inhibition was -23.7%.
The figure for `Cc1cccc(C)c1OCc1cc(C(=O)N2CCC(c3ccncc3)CC2)no1` is 6.6%; for `Cc1noc(C)c1C(=O)OCC(=O)Nc1ccccc1Oc1ccccc1` it is -14%.
For the compound `CCN(CC)S(=O)(=O)c1cc(NC(=O)CCCOc2ccc(C(C)=O)cc2)ccc1C`, the inhibition was 6.3%.
Turning to `CN1C2=CC=CC=CC2=[N+](C)C12C=CC(=[N+]([O-])[O-])C=C2[N+](=O)[O-]` (stereo not drawn), the inhibition was -35.5%.
With `O=C(CSc1nc2cccnc2n1Cc1ccccc1)NCc1ccco1`, the inhibition was 8.8%.
The value for `Clc1ccc(-c2nc(-c3ccccn3)no2)cc1Cl` was -69.5%; that for `Cc1ccccc1NC(=S)N1CCN(Cc2ccc3c(c2)OCO3)CC1` was -15.3%; that for `CCOc1cc(/C=N/NC(=O)CSc2cccc3cccnc23)ccc1O` was -32.2%.
The value for `CCOC(=O)c1cnc(Nc2nc3ccccc3o2)nc1CN1CCN(C)CC1` was -1.5%; that for `O=C(CCl)Nc1cc2[nH]c(=O)[nH]c2cc1Br` was 72.1% (active).
The figure for `CC(/C=C1\SC(=S)N(CC(=O)O)C1=O)=C\c1ccccc1` is -14.7%; for `Nc1ccc(S(=O)(=O)Nc2nc3ccccc3o2)cc1` it is -21.3%.
For `Cc1ccc(C(=O)NC(=S)N2CCN(c3ccccc3F)CC2)cc1`, the inhibition was 19.9%.
With `CCOc1ccc(CCNC(=O)CCC(=O)N2CCOc3ccccc32)cc1OCC`, the inhibition was -4.6%.
Regarding `NC(=O)CC(NC(=O)Cc1ccc(Cl)cc1)c1ccc(NC2CCCCC2)c([N+](=O)[O-])c1` (stereo not drawn), the inhibition is -4.6%.
The value for `Cc1cccc(NC(=S)NCCC(C)C)c1` was 69.1% (active); that for `COc1ccc(CCNC(=O)c2ccc(-c3ccc([N+](=O)[O-])cc3)o2)cc1OC` was 38.5%; that for `Cc1ccc(CN2C3CCCC2CC(NC(=O)c2ccc(F)cc2)C3)cc1` (stereo not drawn) was -0.1%.
`CCOc1ccc(-c2c(C(=O)N/N=C/c3ccco3)nnn2-c2nonc2N)cc1`: the inhibition was -7.1%.
The figure for `Cc1ccc(NC(=O)c2cncc(Br)c2)c([N+](=O)[O-])c1` is 5.4%.
`O=C(O)/C=C/c1ccc([N+](=O)[O-])o1`: the inhibition is -17.7%.
With `O=C(Nc1cccnc1)OC1CCCC1`, the inhibition was -40.3%.
In the case of `Cc1ccc(S(=O)(=O)N2CCCC2)cc1C(=O)NCc1ccccn1`, the inhibition was -26.2%.
The figure for `Cc1onc(-c2ccccc2Cl)c1C(=O)OCC(=O)c1c(N)n(C)c(=O)n(C)c1=O` is -8.2%; for `NC1=NC(=O)C(CC(=O)Nc2ccc3c(c2)OCO3)S1` (stereo not drawn) it is -24.1%; for `O=[N+]([O-])c1ccc(N2CCN(Cc3cccc([N+](=O)[O-])c3)CC2)cc1` it is 11.9%.
The figure for `COc1ccc(OC/C(O)=C(\C#N)c2nc3ccccc3[nH]2)cc1` is -23.4%; for `c1ccc(-c2cnc(-c3cccnc3)o2)cc1` it is -16.8%.
The figure for `CC(=O)c1cccc(Nc2ccc(-c3ccccc3F)nn2)c1` is -57.9%.
On to `Cc1ccc2c(Cl)c(C(=O)Nc3cccnc3)sc2c1`, for which the inhibition is 87.9% (active).
The value for `Cn1cccc1C(NC(=O)c1ccccc1)C(Cl)(Cl)Cl` (stereo not drawn) was -0.5%; that for `Cc1noc(C)c1S(=O)(=O)N1CCCC(C(=O)c2cccc(OC(C)C)c2)C1` (stereo not drawn) was 4.9%.
The figure for `CCC(O)(CC)C(=O)N/N=C/c1cc(Br)cc(Br)c1O` is 1.3%; for `COc1ccc2nc(N/C(N)=N/C(=S)Nc3cccc(C)c3)nc(C)c2c1` it is 51.4% (active); for `Cc1cccc(C)c1NC(=O)CCCSc1nnnn1C` it is -22.8%.
Take `C=CCOc1ccccc1CNc1ccc2c(c1)OCCO2`: the inhibition was 58.5% (active).
For `CC(C)Nc1nnc(SCC(=O)Nc2ccc3c(c2)C(=O)c2ccccc2C3=O)s1`, the inhibition was 83.7% (active).
The figure for `CN(C)CCCNc1ncnc2scc(-c3ccccc3)c12` is -40.3%; for `Fc1ccc(NC(=S)Nc2cccnc2)cc1Cl` it is -27%.
With `COC(=O)c1cn(NC(=O)c2ccc([N+](=O)[O-])cc2Cl)c(=O)c2ccccc12`, the inhibition is -35.6%.
The value for `Cc1cc(NC(=O)CSc2nccn2C)n(-c2ccccc2)n1` was -0.5%.
The figure for `COc1ccc(C(=O)/C=C/C(=O)N(CC(=O)NC2CCCCC2)Cc2ccc(F)cc2)c(O)c1` is 16.3%.
The figure for `COc1cc2[nH]c(=S)nc(NCc3ccc(Cl)cc3)c2cc1OC` is -8.3%.
Take `O=C(CCS(=O)(=O)c1cc2c(cc1Cl)NC(=O)CO2)NCc1ccc(F)cc1`: the inhibition was -25.6%.
The value for `O=c1cc(-c2c(F)c(F)c(F)c(F)c2F)oc2ccccc12` was 36.7%; that for `Cc1ccc(NC(=O)CN2C(=O)S/C(=C\c3ccc(C(=O)O)cc3)C2=O)cc1` was -12.7%; that for `Cc1ccc(CNC(=O)c2ccccc2NS(=O)(=O)c2ccc(Cl)nc2)cc1` was 5.6%.
The figure for `COc1ccc(C2C(C(N)=O)=C(C)Nc3ncnn32)cc1` (stereo not drawn) is -4.5%.
The value for `CC1Cc2ccccc2N1CC(=O)Nc1ccc(S(=O)(=O)N(C)C)cc1` (stereo not drawn) was -7.7%; that for `N#Cc1ccc(-n2c(-c3ccccc3)nnc2-c2ccccc2)cc1C#N` was 42.1% (active); that for `COc1ccc(/C=C/C(=O)c2ccncc2)c2ccccc12` was 6.3%.
Turning to `CCC(=O)c1ccc(OCC(=O)Nc2ccc(N3CCOCC3)cc2N2CCOCC2)cc1`, the inhibition was -43.2%.
The value for `COCCn1c(SCC(=O)Nc2ccccc2C(F)(F)F)nc2ccccc2c1=O` was -11.7%; that for `CCN1CCN(CC(=O)c2c[nH]c3ccc(C)cc23)CC1` was -10.6%.
Take `COC(=O)c1ccc(COc2ccc(/C=C/C(=O)c3ccc(OC)c(CSCC(=O)O)c3)cc2OC)cc1`: the inhibition is 49.5% (active).
The figure for `CCN(CC)CCCNC(=O)C1c2ccccc2C(=O)N(CCOC)C1c1ccc(F)cc1` (stereo not drawn) is -40.8%.
The value for `CC1CCc2c(sc3ncn(CC(=O)N=Nc4c(O)[nH]c5ccccc45)c(=O)c23)C1` (stereo not drawn) was 4%; that for `Cc1cccc(Nc2nc(NCC3CCCO3)nc(N)c2[N+](=O)[O-])c1` (stereo not drawn) was -27.5%.
The value for `NC(=O)C1CCN(C(=O)c2ccc3nc(N4CCCCC4)sc3c2)CC1` was -2.5%.
On to `Cc1ccc(-c2csc(C3=C(O)CN(NC(=O)c4ccc([N+](=O)[O-])cc4)C3=N)n2)cc1`, for which the inhibition was 3.2%.
The value for `CC(C)N(C(=O)COC(=O)c1ccccc1C(=O)c1ccc(Cl)c([N+](=O)[O-])c1)C(C)C` was -13.9%; that for `ON1C(c2ccc(Cl)cc2Cl)N(O)[C@H]2CCCC[C@H]21` (stereo partly drawn) was -8.4%.
The value for `CC1CCc2cc(F)ccc2N1C(=O)CCl` (stereo not drawn) was 66.7% (active); that for `CCOc1cccc2sc(N(CCN(C)C)C(=O)CCS(=O)(=O)c3ccccc3)nc12` was -29%; that for `CC(=O)n1c2ccccc2c2ccccc21` was 11.7%.
As to `CCCN=C(C)c1c(-c2ccccc2)[nH]n(-c2nc3ccccc3s2)c1=O`, the inhibition is 7.3%.
The figure for `O=[N+]([O-])c1cc(CN2CCOCC2)c2cccnc2c1O` is 51.3% (active); for `C=CCn1c(/N=C/c2ccc(OC)cc2)nc2ccccc21` it is -6.3%; for `COc1ccc(-c2csc3ncnc(Cl)c23)cc1` it is -16.4%.
The figure for `COc1ccc(-c2c3c(cc(C)[n+]2[O-])oc2ccc(OC)cc23)cc1` is -20%; for `COc1ccc(CCNC(=O)c2ccc3ccccc3n2)cc1OC` it is -14.9%; for `COc1ccc(OC)c(-c2csc(NC(=O)Cc3ccc(OC)c(OC)c3)n2)c1` it is 25.1%.
The value for `CCCCCCCC(=O)N/N=C(\C)c1cccnc1` was 7.8%.
On to `COc1ccc(N(CC(=O)NCc2ccccc2)S(=O)(=O)c2c(C)nn(C)c2C)cc1`, for which the inhibition is -15.5%.
Regarding `CC[n+]1c(/C=C/c2ccc(OC)c(OC)c2)ccc2ccccc21`, the inhibition was -81.5%.
The figure for `CC(C)CN=C(NS(=O)(=O)c1ccccc1)C(Cl)(Cl)Cl` is 34.3%; for `O=C(Oc1ccccc1C(=O)Nc1ccccc1)c1ccc(Br)c([N+](=O)[O-])c1` it is -30.7%.
The value for `O=C(/C=C/c1cccc([N+](=O)[O-])c1)Nc1ccccc1N1CCOCC1` was -27.5%.
With `CC1(C)C2C/C(=N\O)C(C)(/[N+]([O-])=C/c3cccc([N+](=O)[O-])c3)CC21` (stereo not drawn), the inhibition is 62.4% (active).
The figure for `C=C1C(=O)O[C@H]2C[C@]3(C)C([C@@H](OC(=O)/C(C)=C/C)[C@H]12)[C@](C)(O)CC[C@H]3O` (stereo partly drawn) is 13.6%; for `CC1CC(C)CN(S(=O)(=O)N2CCCC(C(=O)NCCCN3CCOCC3)C2)C1` (stereo not drawn) it is 16.8%.
The figure for `CCOC(=O)CSc1ccc(-c2nc3cc(C)c(C)cc3[nH]2)cn1` is -40.2%.
The value for `Cc1cc(-n2cnc(-c3cn[nH]c3C)n2)no1` was -8.9%; that for `NC(=O)C1CCN(c2ccc(S(=O)(=O)N3CCCCC3)cn2)CC1` was -25.2%; that for `C/C(=N\NC(=O)c1ccccc1O)c1ccc(Br)s1` was 8.3%.
As to `C=C(C)[C@@H]1CCC2(C(=O)O)CC[C@]3(C)[C@H](CC[C@@H]4[C@@]5(C)CCC(=O)C(C)(C)[C@@H]5CC[C@]43C)[C@@H]12` (stereo partly drawn), the inhibition is 48.4%.
The value for `O=C(Nc1ccccc1)c1cc2ccc3ccccc3c2s1` was -10.5%; that for `CSCCC(NC(=O)c1ccccc1)C(=O)Nc1ccc(C)cc1` (stereo not drawn) was 1.6%.
The value for `Cc1ccc(S(=O)(=O)NC2CC2)s1` was 45.4% (active); that for `CCCCN(c1ccccc1)c1ncnc2nc[nH]c12` was 36.9%; that for `COc1ccc2cnn(CCOc3ccccc3)c(=O)c2c1OC` was -63%.
The value for `O=C(CSc1nccn1Cc1ccc(F)cc1)NC1CCCC1` was -2.9%; that for `C=CCn1c(SCc2nc3cc(C(F)(F)F)ccc3c(=O)[nH]2)nc2sc(CC)cc2c1=O` was -9.3%.
`CN(C)C=NC(=O)c1cc(C(=O)c2ccccc2Cl)c[nH]1`: the inhibition was -1.9%.
The figure for `Cc1nnc(NC(=O)CN2CCN(Cc3ccccc3Cl)CC2)s1` is -8.9%; for `COc1ccc(CCNC(=O)CCS(=O)(=O)c2ccc3c(c2)oc(=O)n3C)cc1OC` it is -25.6%.
